In PubChem BioAssay AID720621 (The Scripps Research Institute Molecular Screening Center, 2013) one finds inhibition data, which are given here for two compounds.

The test addresses Fibrinogen beta chain (Homo sapiens) (UniProt P02675). The test can be described thus: DD(E) binders in alternate-peptide displacement assay, confirmation, counter-screen for fibrin DD(E)-Tn6 binding project, biochemical, fluorescence polarization, human fibrin (AID 720621).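 Further: 0% = median of compound wells and 100% = wells with Aha-Tn7 blocking peptide.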 Particulars: TRITC-Tn6 fluorescence polarization displacement, at 8.3 µM, hits give high values. (A counterscreen serves to expose hits that act by an unwanted route or on another target.)

The list shows a part of the results. Values without a mark were called inactive.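 How the source made its calls: active means inhibition above the mean of test compounds lying between the control limits plus 3 SD of those (cut at about 14% in these data); inactive means the rest.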

Sequence of Fibrinogen beta chain (Homo sapiens) (P02675 whole entry, looked up): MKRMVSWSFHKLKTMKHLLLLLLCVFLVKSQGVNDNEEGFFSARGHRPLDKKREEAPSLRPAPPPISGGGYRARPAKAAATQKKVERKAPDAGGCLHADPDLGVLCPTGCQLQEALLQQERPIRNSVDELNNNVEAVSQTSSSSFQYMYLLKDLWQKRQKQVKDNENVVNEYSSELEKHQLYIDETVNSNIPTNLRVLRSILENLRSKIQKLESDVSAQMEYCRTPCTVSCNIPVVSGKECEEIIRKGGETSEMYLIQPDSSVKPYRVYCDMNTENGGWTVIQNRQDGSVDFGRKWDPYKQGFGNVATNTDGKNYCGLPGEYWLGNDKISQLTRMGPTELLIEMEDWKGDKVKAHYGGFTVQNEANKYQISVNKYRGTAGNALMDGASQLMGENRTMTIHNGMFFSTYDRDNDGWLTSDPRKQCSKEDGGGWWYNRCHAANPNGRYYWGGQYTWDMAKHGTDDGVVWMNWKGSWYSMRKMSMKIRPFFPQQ

As usually defined, the inhibition is the change of the read-out against control, counted positive when it falls. `COc1ccc2c(c1O)-c1cccc3c1[C@@H](C2)N(C)CC3`: the inhibition is -6.45%.

As for `Cc1cc(N2CCNC[C@@H]2C)ccc1N1CC[C@H](O)C1`, the inhibition was 2.02%.
